Test results: PubChem BioAssay
Calls of active or inactive are those of the source.

What was measured:
[1] = tested on: PRMT1 (protein arginine N-methyltransferase 1); assay: small molecules binding arginine methyltransferase PRMT1 – biochemical, small-molecule microarray, 635 nm fluorescence, primary screen (AID 1088); conditions: higher = more signal;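 further: binding of Prmt1 protein to compounds spotted on small-molecule microarray slides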
[2] = growth effects on S. cerevisiae YJM789 – YJM789 clinical isolate, OD600, 24 h, basal, primary screen (AID 1089); conditions: higher = more signal, called active from +8 up or from −8 down;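 further: growth of clinical yeast isolate S. cerevisiae YJM 789 seeded 1000 cells per well; test concentration not given here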
[3] = S. pombe growth modifiers, basal conditions – strain 972, OD600, 24 h, no modulator, primary screen (AID 1090);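 further: basal condition with compound alone and no growth modifier present; test concentration not given here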; conditions: S. pombe 972 growth, higher = more signal, called active from +8 up or from −8 down
[4] = budding yeast growth modifiers under rapamycin – strain BY4716, OD600, 96 h, primary screen (AID 1091); further: test concentration not given here; conditions: S. cerevisiae BY4716 + rapamycin, higher = more signal, called active from +8 up or from −8 down
[5] = target: Torsin-1A-interacting protein 2 (Homo sapiens) (UniProt Q8NFQ8); assay: small molecules binding lysate-expressed LULL1 – cell lysate, human LULL1 lysate, 635/667 nm fluorescence, primary screen (AID 1092); conditions: small-molecule microarray, hLULL1 lysate binding, 635 nm fluorescence; higher = more signal;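 further: probe is lysate of COS7 cells overexpressing human LULL1; score merges per-feature 667 nm fluorescence with signal-to-noise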
[6] = optical density change of DRC41 E. coli – strain DRC41, OD650, 24 h, E. coli filamentation project, primary screen (AID 1093);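 further: MC1000 strain lacking acrAB efflux and sulA so SOS filamentation is blocked; test concentration not given here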; conditions: E. coli DRC41 growth, higher = more signal, called active from +8 up or from −8 down
[7] = probe aLefty2 binding to arrayed compounds – biochemical, biotinylated probe, 635/667 nm fluorescence, primary screen (AID 1094); conditions: small-molecule microarray, higher = more signal;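 further: score merges spot fluorescence near 667 nm with spot signal-to-noise ratio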
[8] = tested on: Noggin (protein binding on small-molecule microarray); assay: small molecules binding Noggin protein – biochemical, 635/667 nm fluorescence, primary screen (AID 1095); conditions: 635 nm fluorescence, higher = more signal;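 further: score merges 667 nm feature fluorescence with signal to noise over triplicate slides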
[9] = target: Neurogenic locus notch homolog protein 3 (Homo sapiens) (UniProt Q9UM47); assay: small molecules binding NOTCH3 protein – biochemical, 635/667 nm fluorescence, primary screen (AID 1096); conditions: small-molecule microarray, 635 nm fluorescence, higher = more signal
[10] = probe aEGFR binding to arrayed compounds – biochemical, biotinylated probe, 635/667 nm fluorescence, primary screen (AID 1097); conditions: small-molecule microarray, higher = more signal;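 further: probe is a biotinylated anti-EGFR antibody binding compounds printed on slides; score combines fluorescence near 667 nm and signal to noise of each spot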

Chain of Torsin-1A-interacting protein 2 (Homo sapiens) (Q8NFQ8 whole entry, looked up): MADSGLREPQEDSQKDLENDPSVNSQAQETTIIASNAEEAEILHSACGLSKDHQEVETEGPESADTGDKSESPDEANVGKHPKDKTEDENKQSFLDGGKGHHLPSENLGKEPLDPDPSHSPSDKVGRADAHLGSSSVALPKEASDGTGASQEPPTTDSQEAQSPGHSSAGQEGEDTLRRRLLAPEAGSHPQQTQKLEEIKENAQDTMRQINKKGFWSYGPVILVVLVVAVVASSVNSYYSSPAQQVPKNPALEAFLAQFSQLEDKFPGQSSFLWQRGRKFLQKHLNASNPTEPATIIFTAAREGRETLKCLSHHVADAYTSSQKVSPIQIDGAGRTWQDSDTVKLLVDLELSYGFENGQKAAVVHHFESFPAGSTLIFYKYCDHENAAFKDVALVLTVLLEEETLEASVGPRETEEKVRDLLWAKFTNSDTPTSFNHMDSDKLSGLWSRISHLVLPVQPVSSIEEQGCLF
Chain of Neurogenic locus notch homolog protein 3 (Homo sapiens) (Q9UM47 whole entry, looked up): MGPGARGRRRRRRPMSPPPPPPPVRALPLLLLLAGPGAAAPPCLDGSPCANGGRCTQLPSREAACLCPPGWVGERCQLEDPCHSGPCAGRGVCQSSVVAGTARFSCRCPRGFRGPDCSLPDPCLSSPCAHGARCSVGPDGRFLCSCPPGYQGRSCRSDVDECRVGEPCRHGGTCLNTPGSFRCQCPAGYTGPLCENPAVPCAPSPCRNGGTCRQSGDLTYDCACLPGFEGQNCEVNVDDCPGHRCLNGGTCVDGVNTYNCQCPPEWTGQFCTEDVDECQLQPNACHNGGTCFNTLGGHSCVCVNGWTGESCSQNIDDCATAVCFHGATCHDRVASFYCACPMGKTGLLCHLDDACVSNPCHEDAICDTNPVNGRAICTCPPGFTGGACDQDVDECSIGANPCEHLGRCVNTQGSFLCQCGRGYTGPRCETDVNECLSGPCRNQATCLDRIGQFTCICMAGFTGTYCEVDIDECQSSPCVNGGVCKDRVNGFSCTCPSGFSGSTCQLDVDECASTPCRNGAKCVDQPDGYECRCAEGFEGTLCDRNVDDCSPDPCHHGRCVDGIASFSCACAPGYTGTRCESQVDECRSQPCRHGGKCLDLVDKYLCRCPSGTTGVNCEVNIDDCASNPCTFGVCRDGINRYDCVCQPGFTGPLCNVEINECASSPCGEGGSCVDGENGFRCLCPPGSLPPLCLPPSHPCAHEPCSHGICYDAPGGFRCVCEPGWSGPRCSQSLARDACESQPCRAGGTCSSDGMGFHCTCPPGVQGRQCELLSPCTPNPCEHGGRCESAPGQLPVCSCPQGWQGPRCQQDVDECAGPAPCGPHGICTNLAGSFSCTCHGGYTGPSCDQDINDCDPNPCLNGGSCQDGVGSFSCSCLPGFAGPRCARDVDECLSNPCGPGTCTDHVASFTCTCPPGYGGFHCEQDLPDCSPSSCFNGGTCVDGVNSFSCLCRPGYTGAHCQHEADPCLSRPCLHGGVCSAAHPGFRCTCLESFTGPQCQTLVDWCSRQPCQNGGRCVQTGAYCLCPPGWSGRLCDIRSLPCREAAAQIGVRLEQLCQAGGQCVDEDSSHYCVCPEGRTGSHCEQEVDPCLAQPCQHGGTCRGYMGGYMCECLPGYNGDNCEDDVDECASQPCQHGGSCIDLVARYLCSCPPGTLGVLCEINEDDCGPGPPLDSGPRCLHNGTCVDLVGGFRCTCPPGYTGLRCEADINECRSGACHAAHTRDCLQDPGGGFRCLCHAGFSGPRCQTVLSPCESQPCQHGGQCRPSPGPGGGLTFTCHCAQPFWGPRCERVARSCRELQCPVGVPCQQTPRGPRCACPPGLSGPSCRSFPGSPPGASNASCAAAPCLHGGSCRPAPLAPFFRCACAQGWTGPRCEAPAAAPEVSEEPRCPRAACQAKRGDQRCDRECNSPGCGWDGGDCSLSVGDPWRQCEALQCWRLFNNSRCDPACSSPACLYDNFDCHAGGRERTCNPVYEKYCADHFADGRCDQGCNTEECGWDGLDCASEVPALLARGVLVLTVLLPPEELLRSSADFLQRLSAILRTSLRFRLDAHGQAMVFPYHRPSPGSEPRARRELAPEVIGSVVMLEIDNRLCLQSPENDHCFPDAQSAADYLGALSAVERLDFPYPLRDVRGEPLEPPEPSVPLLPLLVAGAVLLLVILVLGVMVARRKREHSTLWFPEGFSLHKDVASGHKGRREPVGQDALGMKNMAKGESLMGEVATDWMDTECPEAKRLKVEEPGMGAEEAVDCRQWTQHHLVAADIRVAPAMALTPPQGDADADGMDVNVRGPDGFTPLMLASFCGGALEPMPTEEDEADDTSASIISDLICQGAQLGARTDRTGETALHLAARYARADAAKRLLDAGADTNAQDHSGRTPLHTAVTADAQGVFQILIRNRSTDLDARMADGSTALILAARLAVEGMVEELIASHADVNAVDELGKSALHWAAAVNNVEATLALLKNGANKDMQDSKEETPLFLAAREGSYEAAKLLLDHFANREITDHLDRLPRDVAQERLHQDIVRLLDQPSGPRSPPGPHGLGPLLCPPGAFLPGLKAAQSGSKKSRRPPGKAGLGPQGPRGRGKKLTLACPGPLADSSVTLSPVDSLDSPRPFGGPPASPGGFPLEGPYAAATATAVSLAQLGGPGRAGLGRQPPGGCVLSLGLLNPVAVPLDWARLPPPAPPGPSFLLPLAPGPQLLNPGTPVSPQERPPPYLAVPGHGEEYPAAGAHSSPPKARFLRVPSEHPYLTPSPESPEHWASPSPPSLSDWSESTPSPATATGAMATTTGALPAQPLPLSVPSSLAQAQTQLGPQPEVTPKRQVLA

Structure (SMILES)	composite z-score [1]	z-score [2]	z-score [3]	z-score [4]	composite z-score [5]	z-score [6]	composite z-score [7]	composite z-score [8]	composite z-score [9]	composite z-score [10]
Cc1ccc(S[C@]2(C(=O)NCc3ccccc3)CC(=O)N(C3CCCCC3)[C@@H]2c2ccc(CO)cc2I)cc1	1.15	-0.727 (inactive)	-0.462 (inactive)	0.861 (inactive)	2.72	-0.455 (inactive)	-0.0948	0.147	0.237	-0.139
O=C1C2C=CC(C(O)C3CC=CCC3)N(Nc3ccccc3)C2C(=O)N1c1ccccc1 (stereo not given)	1.24	0.399 (inactive)	-0.428 (inactive)	0.662 (inactive)	3.09	-1.6 (inactive)	0.401	-0.146	1.06	0.153
CN(C)C(=O)[C@]1(Cc2ccccc2CN=[N+]=[N-])N=C(c2ccc(OCCCO)cc2)O[C@@H]1c1ccccc1	1.57	-0.545 (inactive)	-1.07 (inactive)	20.8 (active)	3.29	-0.915 (inactive)	-0.0352	0.104	0.439	0.0958
N[C@@H](Cc1ccccc1)C(=O)NCc1cn(Cc2ccccc2)nn1	0.05	0.246 (inactive)	-0.572 (inactive)	-1.05 (inactive)	-0.183	0.78 (inactive)	0.0582	0.465	-0.005	0.0282
O=C1OCCC=C[C@H]2OC34C=CCN(c5ccc6ccccc6c5)C(=O)[C@H]3N(CCCO)C(=O)[C@@H]4C12 (stereo not given in full)	-1.63	0.312 (inactive)	-0.951 (inactive)	0.345 (inactive)	-0.939	0.843 (inactive)	-0.222	-2.16	-1.19	-0.295
COC(=O)[C@@]1(Cc2ccc(OC)cc2)[C@H]2c3cc(C(=O)N(C)C)n(Cc4ccc(C)o4)c3C[C@H]2CN1C(=O)c1ccccc1	0.549	-0.529 (inactive)	0.805 (inactive)	0.0527 (inactive)	3.6	0.527 (inactive)	0.347	-0.263	0.916	0.229
Cc1ccc(S[C@]2(C(=O)NCC(F)(F)F)CC(=O)N(Cc3cc(C(F)(F)F)cc(C(F)(F)F)c3)[C@@H]2c2ccc(CO)cc2I)cc1	-0.0631	-2.58 (inactive)	-2.58 (inactive)	-0.857 (inactive)	-0.0923	-0.3 (inactive)	-0.054	-0.716	-1.32	-0.556
C=CCOC(=O)[C@@H]1[C@H]2C(=O)O[C@H](c3ccccc3)[C@H](c3ccccc3)N2[C@H](c2ccc(OCCOC(=O)[C@@H]3C[C@@H]4C(=O)N[C@@H](CCCC[N+](C)(C)C)C(=O)N4[C@@H]3c3ccc(O)cc3)cc2)[C@@]12C(=O)Nc1ccc(I)cc12	1.53	0.954 (inactive)	-1.48 (inactive)	1.02 (inactive)	2.21	-0.0235 (inactive)	-0.103	0.989	1.07	-0.0006
C=CCN1C(=O)[C@]2(CCC(=O)OC(C)(C)C)N=C(c3ccc(OCCCO)cc3)O[C@@H]2c2ccccc21	1.08	-2.22 (inactive)	-1.56 (inactive)	3.46 (inactive)	2.02	1.06 (inactive)	0.128	0.501	0.772	0.401
C[N+](C)(C)CCCC[C@@H]1NC(=O)[C@@H]2C[C@H](C(=O)NCCCCCCN)[C@H](c3cccc(OCCO)c3)N2C1=O	1.45	-0.344 (inactive)	-4.23 (inactive)	-0.244 (inactive)	2.44	0.0037 (inactive)	1.26	0.47	0.748	0.617
CCOC(=O)C[C@H]1[C@H](OC(=O)Cc2ccc3c(c2)OCO3)[C@@H](NC(=O)c2ccc3ccccc3n2)c2cc(OCCCO)ccc2N1C(=O)c1ccc2ccccc2n1	0.755	-2.47 (inactive)	-1.99 (inactive)	-0.727 (inactive)	1.03	2.22 (inactive)	-0.0708	0.719	0.497	-0.124
CC(=O)N1CC2(CC2)CC1c1ccccc1 (stereo not given)	0.594	-0.999 (inactive)	0.661 (inactive)	0.218 (inactive)	1.19	0.0425 (inactive)	0.0423	0.423	0.251	0.0986
CCCCC(=C=CC[C@H](O)c1ccc(OCCO)cc1)CCO	-0.0461	-0.879 (inactive)	-0.982 (inactive)	-1.02 (inactive)	2.24	-0.0915 (inactive)	-0.179	-0.124	-0.65	-0.232
C=CCNC(=O)[C@@H]1[C@H]2C(=O)O[C@H](c3ccccc3)[C@H](c3ccccc3)N2[C@H](c2ccccc2OCCO)[C@@]12C(=O)Nc1ccc(C#CCC(C(=O)OC)C(=O)OC)cc12	1.45	1.13 (inactive)	1.19 (inactive)	3.72 (inactive)	1.77	-0.736 (inactive)	-0.366	0.0639	1.07	-0.24
